# Results as given in PubChem BioAssay AID493191 (Broad Institute, 2011).
# Screen size: about 1,300 compounds; about 330 (25%) were called active. Only a sample is shown. Potency and affinity values are given separately. Unmarked numbers belong to inactive results. How the calls were made is not given here.
# Assay: MALME3 melanoma cell viability loss, dose response, orthogonal assay for MITF inhibitor project, CellTiter-Glo, cherry-picked (AID 493191)
# Details: CellTiter-Glo luminescence, 24 h; series mostly up to 35 µM; activity change, negative = inhibition: at the top concentration
row,SMILES,"activity change, negative = inhibition [%]"
1,COC(=O)[C@@H]1C[C@]2(OC(=O)c3ccccc3)C=CC(=O)C[C@@H]2N1C(=O)OCc1ccccc1,-28.2
2,O=C1CN(c2ccccc2)C(=S)N1C(=O)c1ccccc1,2.12
3,Cc1cc(-n2c(C)cc(C(=O)CCl)c2C)no1,-35.4
4,COc1ccc2oc3ccc(OC)cc3c(=O)c2c1,-10.7
5,Cc1cc(C(=O)COc2cccnc2[N+](=O)[O-])c(C)n1-c1ccccc1,-5.43
6,Cc1cc(C(=O)CCl)c(C)n1CCc1ccc(F)cc1,-39.9
7,COC(=O)c1ccc(-n2c(C)cc(C(=O)CCl)c2C)cc1,-37.5
8,CC(C)(C)c1ccc(-c2noc(CCC(=O)NCC3CCCO3)n2)cc1 (configuration not stated),-13.9
9,Cc1cc(NCCCn2ccnc2)n2ncc(-c3ccccc3)c2n1,-14.2
10,O=C(NCc1ccco1)c1ccc(COCC(F)(F)F)cc1,5.83
11,COc1ccc(S(=O)(=O)Nc2ccc(O)c3ccccc23)cc1,-41.7
12,O=[N+]([O-])c1ccccc1OCCOc1ccccc1[N+](=O)[O-],2.56
13,CCOc1ccc(/C=C2\SC(=S)N(CCC(=O)O)C2=O)cc1,7.91
14,CCOC(=O)CSc1nc2cc(OCC)ccc2cc1C#N,1.72
15,CCOC(=O)c1sc(NC(=O)Nc2ccc(Cl)cc2)nc1C,0.663
16,CCOC(=O)CSC1=NC(=O)/C(=C\c2ccc(OC(C)=O)cc2)S1,-33.5
17,COc1ccc(CNC(=O)CN2C(=O)C3C4C=CC(C4)C3C2=O)cc1 (configuration not stated),-3.3
18,CC(C)(C)c1ccc(-c2cc(N)n[nH]2)cc1,-6.89
19,COCCn1c(C)cc(C(=O)CSc2nnc(C)s2)c1C,-0.249
20,O=C(CCl)N1c2ccccc2CCc2ccccc21,-49.2
21,COc1ccc(CCC(=O)N2CCc3ccccc32)cc1,8.39

row,SMILES,"activity change, negative = inhibition [%]"
1,CC(=O)c1sc(N/N=C\c2ccc(N(C)C)cc2)nc1C,5.88
2,COc1cccc(C(=O)Nc2ccc3c(cc2=O)[C@@H](NC(C)=O)CCc2cc(OC)c(OC)c(OC)c2-3)c1,-7.94
3,O=C1c2ccccc2C(=O)N1CCOc1ccccc1,4.44
4,Cc1nc2ccccn2c1C(=O)/C=C/c1cccc([N+](=O)[O-])c1,-12.5
5,O=C(/C=C/c1cccc([N+](=O)[O-])c1)n1cnc2ccccc21,7.11
6,CCOC(=O)C(=Cc1ccc(-n2ccnc2)cc1)C(=O)OCC,-26.4
7,Cc1ccc(-n2ncc3c(SCC(N)=O)ncnc32)cc1C,6.21
8,CC(=O)c1ccc(Sc2nnnn2-c2ccccc2)c([N+](=O)[O-])c1,-9.01
9,CCOc1ccc2cc(C#N)c(SCC(=O)OC)nc2c1,7.87
10,Cc1cc(C)cc(NS(=O)(=O)c2ccc3c(c2)c(=O)n(C)c(=O)n3C)c1,2.38
11,N#Cc1cnn2cc(CCN3CCOCC3)c(-c3ccc(F)cc3)nc12,1.83
12,O=C(Cn1nnc(-c2ccccc2Cl)n1)N1CCCCC1,8.11
13,O=C(CCCc1ccccc1)N1CCN(C2CCCCC2)CC1,-3.56
14,Cc1cc(Cl)ccc1OCCCC(=O)N1CCOCC1,-4.77
15,Cc1ccc(C(=O)c2cccc(N)c2)cc1C,0.35
16,CC(C)(C)c1ccc(C(=O)N2CCCCCC2=O)cc1,6.45
17,O=C(CSCc1c(F)cccc1F)Nc1ccccc1,2.1
18,CC(C)(C)OC(=O)N1CCN(C(=O)c2nc[nH]c2C(=O)N2CCN(c3ccccc3)CC2)CC1,-26
19,Cc1ccsc1C(=O)OCC(=O)Nc1sccc1C(N)=O,-20.1
20,CCCCC(=O)N/C(N)=N/c1nc2ccccc2o1,-0.61
21,Cc1c(Cl)c([N+](=O)[O-])nn1Cc1ccc(C(=O)N/N=C\c2cc(Cl)ccc2O)o1,-5.4

row,SMILES,"activity change, negative = inhibition [%]"
1,O=C(N/N=C/c1ccccn1)c1cc([N+](=O)[O-])cc([N+](=O)[O-])c1,-7.68
2,O=C(c1ccc([N+](=O)[O-])s1)N1CCN(c2ccccn2)CC1,-34.3
3,O=C(O)c1cc2ccccc2c(N=Nc2cccnc2)c1O,-0.206
4,CN(C)S(=O)(=O)c1cccc(NC(=O)CSc2nc3c(cc2C#N)C(=O)CC(C)(C)C3)c1,-8.7
5,O=C(c1nnsc1S(=O)(=O)c1ccc(Cl)cc1)N1CCOCC1,-35.8
6,Nc1ccc(-c2nc3ccc(C(=O)O)cc3s2)cc1,0.971
7,OCC1CCCC(n2cnc3c(=S)nc[nH]c32)O1 (configuration not stated),-7.54
8,CCN1CCN(CCCNC(=O)c2ccc3c(Cl)c4c(nc3c2)CCCC4)CC1,-24.1
9,CCN1CCCC1CNC(=O)c1ccc2c(c1)NC(=O)/C(=C\c1ccc(OC)c(OC)c1)S2 (configuration not stated),-14.6
10,CCCC1=Nc2cc(C(=O)NCCN3CCCC3)ccc2Sc2ccccc21,-14.3
11,COc1cccc(/C=C2/Sc3ccc(C(=O)NCCN4CCCC4)cc3NC2=O)c1,-19.7
12,Cc1cccc(/C=C2/Sc3ccc(C(=O)NCCN4CCCC4)cc3NC2=O)c1,-24
13,CCNc1nc(N)c(C(=O)c2ccc(Cl)s2)s1,-12.9
14,CSc1nc(N)n2nc(-c3ccc(Cl)cc3)cc2n1,-9.67
15,CC(C)CC(=O)/C=C/n1c(=S)oc2ccccc21,-49.6
16,O=C(CC(=O)c1ccccc1)Nc1ccccn1,-16
17,CN(c1cccc(NC(=O)COc2ccc(Cl)cc2Cl)c1)S(C)(=O)=O,0.563
18,CC(=O)Nc1ccc(S(=O)(=O)N2CCn3cccc3C2C)cc1 (configuration not stated),-14
19,CC(=O)Nc1cccc2c1Cc1ccccc1-2,8.57
20,c1ccc(-c2cn3nc4c(nc3n2)CCCC4)cc1,-27.3
21,O=S1(=O)CCC(NC(=S)SCc2ccccc2Br)C1 (configuration not stated),-16

row,SMILES,"activity change, negative = inhibition [%]"
1,COc1cccc(-c2nnc3sc(-c4cccs4)nn23)c1,13.5
2,COCC(C)Nc1ncnc2c1cnn2-c1ccc(Cl)cc1 (configuration not stated),10.2
3,Nc1ccccc1SC1CC(=O)N(c2ccc3c(c2)OCCO3)C1=O (configuration not stated),4.99
4,Cc1ccc2nc(NC(=O)c3ccc(Br)o3)sc2c1,-5.82
5,COC(=O)CSC1=C(C#N)C(=O)NC(c2ccccc2)S1 (configuration not stated),-22.9
6,CC(C)(C)c1ccc(OCCn2ccccc2=O)cc1,-0.875
7,Cc1ccc(OCCNCc2ccccc2)c(C)c1,7.74
8,Cc1ccc2nc3cc([N+](=O)[O-])cc([N+](=O)[O-])c3cc2c1,2.33
9,NC(=O)c1cc([N+](=O)[O-])ccc1NCc1ccc(N)cc1,15.2
10,CC(=O)N/C(N)=N/c1nc2cc(C)ccc2o1,-0.336
11,Cc1ccc(NC(=O)c2cnc3ccccc3n2)cc1C,-1.88
12,CCn1nccc1C(=O)Nc1ccc(C)c(C)c1,-11.8
13,CC(C)=CCc1c(O)ccc2c1OC(c1ccc(O)c(O)c1)CC2=O (configuration not stated),3.9
14,Cc1c(OCC(=O)NC2CC(C)(C)NC(C)(C)C2)ccc2c1oc(=O)c1ccccc12,-54.9
15,COc1cc(SC)ccc1C(=O)NCCOc1ccccc1Cl,2.19
16,CC1CCN(CC2C(=O)O[C@@H]3C[C@@]4(C)CCC[C@H](C)C4=C[C@H]23)CC(C)(C)C1 (some centres not stated),-19
17,COc1ccc(C(=O)N/N=C/c2cc(Br)ccc2O)cc1OC,-22.8
18,CCOc1ccccc1NC(=O)C(=O)N/N=C/c1cc(Br)ccc1O,-22.8
19,COc1ccc(CCn2c(=S)[nH]c3cc(C(=O)NCc4ccco4)ccc3c2=O)cc1OC,-24.1
